# Source: PubChem BioAssay AID504357 (The Scripps Research Institute Molecular Screening Center, 2011)
# Among all 340,000 compounds or so, about 700 (0.21%) were called active. The list comes from a sample in which actives are over-represented; it also holds similar structures and randomly drawn compounds. Unmarked numbers belong to inactive results. Cut-off read from the data, not from the text of the source: active = inhibition above about 22% (passing the limit was not always enough); inactive = the rest.
# Target: Mu-type opioid receptor (Homo sapiens) + Delta-type opioid receptor (Homo sapiens) (UniProt P35372+P41143)
# Sequence (P35372 whole entry, looked up): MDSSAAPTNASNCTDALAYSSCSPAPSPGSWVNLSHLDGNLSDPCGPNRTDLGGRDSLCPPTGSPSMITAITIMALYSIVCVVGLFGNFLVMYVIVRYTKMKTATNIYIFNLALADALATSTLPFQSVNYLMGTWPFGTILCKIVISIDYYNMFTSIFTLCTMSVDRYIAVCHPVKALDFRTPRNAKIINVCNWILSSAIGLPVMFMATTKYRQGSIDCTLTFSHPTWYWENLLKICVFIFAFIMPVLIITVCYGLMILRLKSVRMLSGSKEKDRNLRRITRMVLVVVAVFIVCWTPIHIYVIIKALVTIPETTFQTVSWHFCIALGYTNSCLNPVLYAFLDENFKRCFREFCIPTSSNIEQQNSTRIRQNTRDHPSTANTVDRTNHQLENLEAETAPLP
# Sequence (P41143 whole entry, looked up): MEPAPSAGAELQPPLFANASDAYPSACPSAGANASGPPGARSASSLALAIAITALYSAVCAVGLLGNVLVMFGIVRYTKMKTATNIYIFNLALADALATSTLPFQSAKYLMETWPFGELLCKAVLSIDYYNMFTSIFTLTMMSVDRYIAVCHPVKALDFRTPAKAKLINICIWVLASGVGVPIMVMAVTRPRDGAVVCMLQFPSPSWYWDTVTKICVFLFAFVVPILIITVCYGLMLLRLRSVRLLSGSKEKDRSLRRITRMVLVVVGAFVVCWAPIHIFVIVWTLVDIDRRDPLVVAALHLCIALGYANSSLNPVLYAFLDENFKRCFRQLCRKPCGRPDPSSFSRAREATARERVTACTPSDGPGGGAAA
# Test: inverse agonists of MOR-DOR heterodimerization, primary screen, cell-based, luminescence (AID 504357);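 note: 0% = cells with DMSO and 100% = wells without cells with DMSO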
# Details: cell-based MOR-DOR heterodimer luminescence, inverse agonism; at 9.3 µM; active compounds read high
row,Compound,inhibition
1,CCCCC(=O)NNC(=S)NC(=O)C(c1ccccc1)c1ccccc1,27.8% (active)
2,CC(NC(=O)c1ccccc1)C(=O)Nc1ccccc1 (centres undefined),19.2%
3,C=CCN1C(=O)C(O)(CC(=O)c2ccccn2)c2ccccc21 (centres undefined),15.1%
4,O=C(CCc1nc2sc3c(c2c(=O)[nH]1)CCCC3)NCC(=O)Nc1ccccc1Br,17%
5,CC(=O)c1ccc(NC(=O)CCc2nnc3ccc(NCc4ccco4)nn23)cc1,18.1%
6,Cc1ccc(C(=O)CNc2ccc(F)cc2)cc1,42.7% (active)
7,Nc1nnc(C2CCCC2)s1,11.4%
8,CN(c1ccccc1)S(=O)(=O)c1cc(C(=O)N2CCN(c3ncccn3)CC2)ccc1Cl,2.36%
9,CCCCCC(O)(CCN1CCCCC1)c1ccccc1 (centres undefined),4.99%
10,O=C1N=C(N2CCOCC2)CS1,0.02%
11,Cc1ccccc1OCC(=O)NNC(=O)c1ccc(-n2cncn2)c([N+](=O)[O-])c1,8.19%
12,CC(CC(=O)N1CCN(c2ccccc2)CC1)S(=O)(=O)c1ccc2c(c1)NC(=O)CS2 (centres undefined),4.28%
13,Cc1cccc(C)c1Nc1c(-c2ccccc2O)nc2ncccn12,5.45%
14,CCn1cc(/C=C2/SC(=S)NC2=O)c(C)n1,9.33%
15,O=C(Nc1cccc(Br)c1)C1CC(=O)N(C2CCCC2)C1 (centres undefined),-5.3%
16,COc1cc2sc(C)nc2cc1C,-8.04%
17,CC(C)c1ccc(S(=O)(=O)N2CCN(C(=O)c3ccc(N4CCCC4)c([N+](=O)[O-])c3)CC2)cc1,19.3%
18,COc1ccc(NC(=O)c2cccc3c2C(=O)N(CC2CCCO2)C3)cc1OC (centres undefined),16.3%
19,CCCNC(=O)CCn1cc(-c2ccc(OC)cc2)nc1CCN,7.6%
20,CCOC(=O)c1c(-n2cnnn2)sc(C)c1C,18.6%
21,CCOC(=O)CN1C(=O)C(O)(CC(=O)c2ccccn2)c2ccccc21 (centres undefined),49.5% (active)
22,Cc1ccccc1C(CC(=O)c1cccs1)C(C#N)C#N (centres undefined),8.61%

row,Compound,inhibition
1,Cc1ccc(S(=O)(=O)N2CCOCC2)cc1C(=O)NC(=S)N(Cc1ccccc1)C(C)C,20%
2,Cc1cc(=O)oc2c1c(C)nn2-c1ccc(Cl)cc1,11%
3,O=C(NCC1COc2ccccc2O1)C1(c2ccccc2)CCCC1 (centres undefined),4.79%
4,CN(/N=C/c1ccccc1)C(=S)c1ccccc1,-3.87%
5,O=S(=O)(NCc1ccccc1)c1ccc(S(=O)(=O)N2CCCC2)cc1,7.6%
6,O=C(c1ccco1)N1CCN(C(=O)C2CC(c3ccc(Cl)c(Cl)c3)=NO2)CC1 (centres undefined),9.92%
7,CCOC(=O)C1CCN(C(=O)CN2C(=O)c3cccnc3Oc3ccc(C)cc32)CC1,20%
8,CC(C)CCSc1ncnc2c1oc1nc3c(cc12)COC(C)(C)C3,5.61%
9,Cc1cc(NC(=O)CN2CCC(O)(c3cccc(F)c3)CC2)no1,10.8%
10,CCNc1nc(NC(C)C)nc(OCCOC(=O)c2ccccc2)n1,0.3%
11,CN(C)c1cc(N)c2ccccc2n1 (tested in a mixture with another compound),9.35%
12,COc1cc(NS(=O)(=O)c2ccc3ccccc3c2)c2ncccc2c1,38.6% (active)
13,COc1ccccc1N1CCN(CC(=O)Nc2ccnn2C2CCCC2)CC1,0.88%
14,C/C(O)=C\c1nc(=O)c2c(C)cc(C)nc2n1-c1ccccc1,-10.5%
15,Oc1ccc(N=Nc2nccs2)c(O)c1,37.2% (active)
16,Cc1cccc(NC(=O)NC2(C)CCS(=O)(=O)C2)c1 (centres undefined),-1.39%
17,O=C1C[C@@H]2c3c(cccc3CN1Cc1ccccc1)C[C@@H](O)[C@H]2O,1.13%
18,O=C1C(=O)N(CC2COc3ccccc3O2)c2ccccc21 (centres undefined),35.1% (active)
19,CN(C(=O)CCn1c(=S)oc2ccccc21)C1CCCCC1,10.3%
20,Cc1ccc(Oc2cc(NC(=O)CCCn3nc(C)c([N+](=O)[O-])c3C)cc([N+](=O)[O-])c2)cc1,-12.5%
21,Cc1nc2nc(SCC(=O)Nc3cccc(F)c3)[nH]c2cc1Br,-28.8%
22,O=C(CN1C(=O)C2C3C=CC(C3)C2C1=O)NCC1COc2ccccc2O1 (centres undefined),-16.6%

row,Compound,inhibition
1,CSc1ccc(Cl)c(C(=O)OCC(=O)N2CCNC2=O)c1,16.2%
2,CSCCC(NC(=O)COc1ccccc1)C(=O)OCC(=O)c1cc2ccccc2o1 (centres undefined),68.4% (active)
3,CCOc1ccc(S(=O)(=O)NCCC(=O)N2CCCCCCC2)cc1,-1.55%
4,C=CCn1c(C(C)NC(=O)CC)nc2ccccc21 (centres undefined),18%
5,CN(CC(=O)O)C(=O)c1ccccc1,10.9%
6,CCNC(=S)NNC(=O)Cc1ccccc1,2.92%
7,Cc1ccc(S(=O)(=O)Oc2ccc(/C=N/NC(=O)c3c(Cl)cnn3C)cc2)cc1,6.6%
8,Cc1cc(Cl)c(S(=O)(=O)NCc2cccnc2)cc1OCC(N)=O,11.2%
9,COC(=O)C1=C(C(=O)OC)[C@@H]2N(C)c3ccccc3[C@@]23C[C@@H](C(=O)OC)N(C(=O)c2ccco2)C3=N1,7.48%
10,COC(CNC(=O)c1ccc2c(c1)ncn2-c1cc(C)cc(C)c1)OC,13%
11,CCN(CC(=O)NCc1ccco1)S(=O)(=O)c1ccc(F)cc1,-7.35%
12,CN(c1ccccc1)S(=O)(=O)c1ccc(NC(=O)COc2ccccc2)cc1,31.1% (active)
13,CCC1Nc2ncnc(N3CCN(c4ccccc4)CC3)c2N(Cc2ccc(Cl)cc2)C1=O (centres undefined),72.3% (active)
14,CCc1c(Nc2ccccc2C)nc(N)[nH]c1=O,0.05%
15,CCOc1ccc(NC(=O)c2cccc3c2C(=O)N(CC2CCCO2)C3)cc1 (centres undefined),23.6% (active)
16,CCCS(=O)(=O)C(=C1Nc2ccccc2N1)S(=O)(=O)CCC,3.81%
17,CC1(C)NC(=O)N(CCOc2cccc(Oc3ccccc3)c2)C1=O,10.6%
18,COc1ccc(CNCCCn2cnc3c(OCc4ccccc4)ncnc32)cc1,11.7%
19,CN(CC(=O)Nc1cccc2c1CCCC2)S(=O)(=O)c1ccc(Cl)cc1,-0.65%
20,Cc1nc2cc(NC(=O)CSc3nc4c(C)cccc4cc3C#N)ccc2s1,12.7%
